Measured values as given in PubChem BioAssay.
Active and inactive are the calls of the source.

What was measured:
[1] = system: Plasmodium falciparum Sir2 (PF13_0152, Sir2A); assay: Plasmodium falciparum Sir2A binding compounds – biochemical, small-molecule microarray, 635 nm fluorescence, primary screen (AID 1098); settings: fluorescence 635 nm, higher = more signal;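 further: score merges spot fluorescence intensity with its signal-to-noise ratio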
[2] = probe aDKK1 binding to arrayed compounds – biochemical, biotinylated probe, 635/667 nm fluorescence, primary screen (AID 1099); settings: small-molecule microarray, higher = more signal;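 further: score merges 667nm spot fluorescence with signal to noise across triplicate slides; reference of the scale not given here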
[3] = probe aCHRDL2 binding to arrayed compounds – biochemical, biotinylated probe, 635/667 nm fluorescence, primary screen (AID 1100); settings: small-molecule microarray, higher = more signal
[4] = change in splice reporter luminescence, either direction, cell-based, HEK293, spliceosome inhibition project, primary screen (AID 1101); settings: HEK293 splicing luciferase reporter, 24 h, higher = more signal, called active from +8 up or from −8 down;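 further: HEK293 cells carrying a splicing-competent luciferase reporter gene; test concentration not given here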
[5] = biological target: Fibroblast growth factor 10 (Homo sapiens) (UniProt O15520); assay: compounds binding fibroblast growth factor 10 – biochemical, small-molecule microarray, 635 nm fluorescence, primary screen (AID 1102); settings: FGF10 binding, fluorescence 635 nm, higher = more signal
[6] = system: glycogen synthase kinase-3 (GSK3A per assay name; protocol says GSK3B); assay: compounds binding glycogen synthase kinase-3 – biochemical, small-molecule microarray, 635 nm fluorescence, GSK3A, primary screen (AID 1103); settings: fluorescence 635 nm, higher = more signal; further: the record names both GSK3A and GSK3B
[7] = biological target: Epidermal growth factor receptor (Homo sapiens) (UniProt P00533); assay: compounds binding epidermal growth factor receptor – biochemical, small-molecule microarray, 635 nm fluorescence, primary screen (AID 1104); settings: EGFR binding, higher = more signal;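 further: score merges 667 nm emission intensity with spot signal to noise over triplicate slides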
[8] = biological target: Follistatin-related protein 3 (Homo sapiens) (UniProt O95633); assay: compounds binding follistatin-related protein 3 – biochemical, small-molecule microarray, 635 nm fluorescence, primary screen (AID 1105); settings: FSTL3 binding, higher = more signal;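 further: score merges emission near 667 nm and signal to noise per printed spot across three slides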
[9] = biological target: Dickkopf-related protein 1 (Homo sapiens) (UniProt O94907); assay: small molecules binding DKK1 protein – biochemical, small-molecule microarray, 635 nm fluorescence scan, primary screen (AID 1106); settings: higher = more signal;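 further: score merges emission near 667 nm with signal to noise over three replicate slides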
[10] = system: Inhibin beta A chain (activin A); assay: small molecules binding activin A – biochemical, small-molecule microarray, 635 nm fluorescence scan, primary screen (AID 1107); settings: INHBA, higher = more signal;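 further: mouse activin A protein probed at 4.33 µg/mL on printed slides; score merges bound-protein fluorescence near 667 nm with spot signal-to-noise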

Follistatin-related protein 3 (Homo sapiens), sequence (O95633 whole entry, looked up): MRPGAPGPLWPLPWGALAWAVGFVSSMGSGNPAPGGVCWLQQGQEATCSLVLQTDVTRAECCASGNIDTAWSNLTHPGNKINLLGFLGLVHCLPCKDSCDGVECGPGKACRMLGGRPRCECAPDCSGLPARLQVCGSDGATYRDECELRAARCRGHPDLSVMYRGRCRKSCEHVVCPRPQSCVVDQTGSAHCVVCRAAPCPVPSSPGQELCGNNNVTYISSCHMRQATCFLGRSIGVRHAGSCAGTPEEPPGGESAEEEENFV
Fibroblast growth factor 10 (Homo sapiens), sequence (O15520 whole entry, looked up): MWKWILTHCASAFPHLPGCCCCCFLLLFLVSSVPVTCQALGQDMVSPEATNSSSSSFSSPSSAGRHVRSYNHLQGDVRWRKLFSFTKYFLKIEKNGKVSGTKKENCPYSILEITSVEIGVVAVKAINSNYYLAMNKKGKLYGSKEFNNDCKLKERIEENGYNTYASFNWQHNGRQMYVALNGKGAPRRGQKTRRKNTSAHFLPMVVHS
Epidermal growth factor receptor (Homo sapiens), sequence (P00533 whole entry, looked up): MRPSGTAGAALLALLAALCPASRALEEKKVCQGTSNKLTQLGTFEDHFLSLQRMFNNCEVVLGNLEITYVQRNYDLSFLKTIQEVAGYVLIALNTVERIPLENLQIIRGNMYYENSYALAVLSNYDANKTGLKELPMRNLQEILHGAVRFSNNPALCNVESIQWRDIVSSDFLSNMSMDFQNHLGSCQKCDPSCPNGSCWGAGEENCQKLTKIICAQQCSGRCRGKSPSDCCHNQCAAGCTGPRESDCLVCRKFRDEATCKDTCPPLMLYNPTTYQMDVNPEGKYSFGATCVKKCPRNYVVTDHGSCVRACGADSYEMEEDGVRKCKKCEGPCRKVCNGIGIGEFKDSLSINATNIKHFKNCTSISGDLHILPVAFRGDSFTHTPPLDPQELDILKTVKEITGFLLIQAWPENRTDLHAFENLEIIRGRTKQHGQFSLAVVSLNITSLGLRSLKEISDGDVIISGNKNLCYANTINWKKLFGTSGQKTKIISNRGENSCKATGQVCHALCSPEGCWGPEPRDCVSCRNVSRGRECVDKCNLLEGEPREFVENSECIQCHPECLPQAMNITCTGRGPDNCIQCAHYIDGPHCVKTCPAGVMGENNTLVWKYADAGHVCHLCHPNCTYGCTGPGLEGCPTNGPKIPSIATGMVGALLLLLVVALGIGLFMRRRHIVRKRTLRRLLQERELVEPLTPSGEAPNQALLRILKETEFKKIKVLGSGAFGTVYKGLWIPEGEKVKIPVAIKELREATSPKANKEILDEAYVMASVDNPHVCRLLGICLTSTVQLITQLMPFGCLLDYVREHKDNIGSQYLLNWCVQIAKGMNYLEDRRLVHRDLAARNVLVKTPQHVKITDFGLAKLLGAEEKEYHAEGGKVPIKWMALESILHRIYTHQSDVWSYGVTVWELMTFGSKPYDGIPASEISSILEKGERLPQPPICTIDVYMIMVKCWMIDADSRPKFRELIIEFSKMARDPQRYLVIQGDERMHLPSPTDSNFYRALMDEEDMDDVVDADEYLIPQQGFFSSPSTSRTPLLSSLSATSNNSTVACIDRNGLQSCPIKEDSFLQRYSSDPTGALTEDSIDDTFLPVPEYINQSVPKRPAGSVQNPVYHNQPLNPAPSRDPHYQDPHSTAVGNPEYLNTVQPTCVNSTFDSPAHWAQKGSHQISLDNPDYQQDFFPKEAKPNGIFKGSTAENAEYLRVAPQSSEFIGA
Dickkopf-related protein 1 (Homo sapiens), sequence (O94907 whole entry, looked up): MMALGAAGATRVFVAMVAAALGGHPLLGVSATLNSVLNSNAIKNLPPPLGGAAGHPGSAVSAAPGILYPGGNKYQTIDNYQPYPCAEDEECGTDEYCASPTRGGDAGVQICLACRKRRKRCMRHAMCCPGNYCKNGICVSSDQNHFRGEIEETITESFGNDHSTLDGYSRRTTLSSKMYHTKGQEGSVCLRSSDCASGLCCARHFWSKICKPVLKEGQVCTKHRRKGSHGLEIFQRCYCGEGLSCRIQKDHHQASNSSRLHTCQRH

| Compound | composite z-score [1] | composite z-score [2] | composite z-score [3] | z-score [4] | composite z-score [5] | composite z-score [6] | composite z-score [7] | composite z-score [8] | composite z-score [9] | composite z-score [10] |
| --- | --- | --- | --- | --- | --- | --- | --- | --- | --- | --- |
| CCCN1C(=O)[C@]2(CCC(=O)OC(C)(C)C)N=C(c3ccc(OCCCO)cc3)O[C@@H]2c2ccccc21 | 0.715 | 0.173 | 1.16 | 0.0554 (inactive) | 1.31 | 1.21 | -0.413 | 0.299 | -0.175 | 1.31 |
| CC1CC/C=C\[C@H]2OC34C=CCN(Cc5ccccc5)C(=O)[C@H]3N(CCCCCCO)C(=O)[C@@H]4C2C(=O)O1 (stereo not given in full) | 0.954 | -0.0995 | 0.705 | 0.0368 (inactive) | -0.965 | -0.587 | -1.28 | -1.01 | -1.49 | 0.0203 |
| COCCOC(=O)N1C(=O)[C@@]2(c3cc(C#Cc4ccc(OC)cc4)ccc31)[C@H](c1ccc(OCCO)cc1)N1[C@H](c3ccccc3)[C@H](c3ccccc3)OC(=O)[C@H]1[C@@H]2C(=O)NC[C@H](O)c1ccccc1 | 1.38 | 0.92 | 0.537 | -0.279 (inactive) | 1.16 | 1.27 | 0.696 | 0.475 | 0.473 | 0.961 |
| COc1ccc(C(=O)Nc2ccc(CN3C(=O)[C@@]4(O[C@@H](CCn5cc(CCO)nn5)[C@H]([Si](C)(C)c5ccc(OC)cc5)[C@H]4C)c4ccccc43)cc2)cc1 | 1.36 | 0.635 | 0.559 | -1.8 (inactive) | 0.939 | 1.14 | 0.492 | 1.28 | 1 | 1.57 |
| COC(=O)[C@H](Cc1ccc(O)cc1)N[C@@H](/C=C/C1CC1)[C@H](O)Cc1ccccc1 | -0.61 | -0.29 | -0.33 | 1.29 (inactive) | 0.357 | -0.444 | -0.074 | -0.119 | 0.14 | -0.322 |
| O=C(N1CCOCC1)[C@@]1(Cc2ccccc2)COC(c2ccc(OCCCO)cc2)=N1 | 0.666 | 1.23 | 0.84 | -0.694 (inactive) | 0.132 | 0.983 | -0.309 | -0.65 | -0.161 | 0.573 |
| CC(C)[Si](C#CCCc1ccccc1)(O[C@H](c1ccccc1)c1cn(Cc2ccccc2)nn1)C(C)C | 0.431 | -0.069 | -0.496 | 0.105 (inactive) | 0.559 | 1.28 | 0.618 | 0.773 | 0.611 | 0.152 |
| CC=CC(O)C1C=CC2C(=O)NC(=O)C2N1Nc1ccc(Cl)cc1Cl (stereo not given) | 0.547 | 0.171 | 0.55 | 1.9 (inactive) | 0.506 | -1.11 | 0.277 | 0.46 | 0.522 | 1.42 |
| CCCCC(O)C1C=CC2C(=O)N(c3ccccc3)C(=O)C2N1Nc1ccc(C#N)cc1 (stereo not given) | 1.11 | 1.12 | 0.906 | 0.12 (inactive) | 0.398 | 0.383 | 0.0738 | -0.0673 | -0.579 | 0.513 |
| CCCNC(=O)[C@@]1(c2ccc([N+](=O)[O-])cc2)CC(=O)N(C(C)C)[C@@H]1c1ccc(CO)cc1 | 0.928 | -0.0525 | 0.985 | -0.27 (inactive) | -0.853 | -0.664 | -1.52 | -0.546 | -0.695 | -0.251 |
| C=CCN1C(=O)[C@@]2(O[C@@H](CCn3cc([C@H](O)c4ccccc4)nn3)[C@H]([Si](C)(C)c3ccc(OC)cc3)[C@H]2C)c2cc(N3C(=O)c4cccc5cccc3c45)ccc21 | 0.0764 | -0.236 | 0.401 | -0.447 (inactive) | -0.859 | -1.37 | -1.04 | -1.06 | -1.12 | -0.893 |
| COC(=O)[C@@]1(Cc2ccccc2)[C@H]2c3cc(C(=O)N(C)C)n(Cc4ccc(S(C)(=O)=O)cc4)c3C[C@H]2CN1C(=O)c1ccccc1 | 0.308 | 1.1 | 1.22 | 0.376 (inactive) | 0.648 | 0.0903 | -0.366 | -0.0624 | -0.618 | 0.749 |
| CCOc1cc(C(O)C2C=CC3C(=O)N(c4ccccc4)C(=O)C3N2Nc2ccccc2F)ccc1O (stereo not given) | 1.53 | 1.42 | 0.762 | 0.101 (inactive) | 0.208 | -0.186 | 0.232 | -0.271 | -0.344 | 0.604 |
| COC(=O)[C@@]1(Cc2ccc(F)cc2)[C@H]2c3cc(C(=O)N4CCCC4)n(CCc4ccccn4)c3C[C@H]2CN1C(=O)c1ccccc1 | 0.785 | 0.507 | 1.02 | -1.31 (inactive) | 0.577 | -0.73 | -0.559 | -0.575 | -0.554 | 0.987 |
| COc1ccc([Si](C)(C)[C@H]2[C@H](CC(=O)N3Cc4ccccc4C[C@H]3CO)O[C@@]3(C(=O)N(C)c4ccccc43)[C@@H]2C)cc1 | 1.52 | -0.127 | -0.431 | -2.06 (inactive) | 0.891 | 1.29 | 1.01 | 1.4 | 1.53 | 1.58 |
| N#Cc1ccc(-c2cccc(=O)o2)cc1 | 0.306 | -0.269 | -0.0642 | 0.862 (inactive) | 0.219 | 0.441 | 0.506 | 0.345 | 0.0771 | 0.254 |
| COc1ccc([Si](C)(C)[C@@H]2[C@@H](CC(=O)N3CCC[C@H]3CO)O[C@]3(C(=O)N(Cc4ccc(N5CCOC5=O)cc4)c4ccccc43)[C@H]2C)cc1 | 1.4 | -0.3 | 0.135 | -1.58 (inactive) | 0.25 | 0.946 | -0.0626 | 0.388 | 0.366 | 0.0014 |
| CC(C)C[C@H]1NC(=O)C([C@@H](C)OCc2ccccc2)NC(=O)[C@@]23C(=O)N[C@@H](Cc4ccccc4)C2[C@H](C)[C@@]2(C)O[C@H]2C3/C=C/C/C=C\CNC1=O (stereo not given in full) | 0.884 | -0.261 | -0.493 | -0.138 (inactive) | 1.03 | 1.12 | 0.583 | 1.47 | 0.917 | 1.24 |
| O=C1C2C=CC(C(O)c3ccc([N+](=O)[O-])cc3)N(Nc3ccccc3F)C2C(=O)N1c1ccccc1 (stereo not given) | 1.22 | 0.912 | 0.941 | 1.02 (inactive) | 0.436 | 0.351 | -0.0558 | 0.313 | -0.516 | 0.941 |
| C[N+](C)(C)CCCC[C@@H]1NC(=O)[C@H]2C[C@@H](C(=O)NCCCCCNC(=O)CS)[C@@H](c3cccc(OCCO)c3)N2C1=O | 1.57 | 0.242 | 0.47 | 1.12 (inactive) | -0.166 | 0.272 | 0.412 | -0.664 | 0.0501 | 0.761 |
| C=CC[C@]1(C(=O)NCC(O)CO)COC(c2ccc(OCCCO)cc2)=N1 (stereo not given in full) | -0.329 | 0.787 | 1.05 | 0.2 (inactive) | -0.106 | 0.0993 | -1.18 | -0.865 | -0.463 | 1.12 |
| CC(C)c1nc2cc(Br)ccc2c(=O)o1 | 0.338 | 0.444 | -0.123 | 1.44 (inactive) | 0.755 | 1.02 | 0.397 | 0.523 | 0.359 | -0.585 |
| CCOC(=O)C1=CC[C@@H](c2ccc(OC)cc2)N(S(=O)(=O)c2ccc(C)cc2)[C@H]1c1ccc(C)cc1 | 0.71 | 0.528 | 0.836 | -0.0291 (inactive) | 0.642 | 1.07 | -0.0102 | 0.887 | -0.346 | 0.588 |
| COc1cc(C(O)C2C=CC3C(=O)N(c4ccccc4)C(=O)C3N2Nc2ccccc2F)cc(OC)c1OC (stereo not given) | 1.41 | 0.521 | 0.55 | 0.392 (inactive) | 1.35 | 1.34 | -0.117 | 0.479 | -0.0657 | 0.519 |
| COCCOC(=O)N1C(=O)[C@@]2(c3cc(C#CCC(C(=O)OC)C(=O)OC)ccc31)[C@H](C(N)=O)[C@H]1C(=O)O[C@H](c3ccccc3)[C@H](c3ccccc3)N1[C@@H]2c1ccc(O)cc1 | 1.09 | 0.235 | 0.283 | -1.59 (inactive) | 1.42 | 0.863 | 0.69 | 1 | 0.938 | 0.187 |
| C=CCOC(=O)[C@@H]1[C@H]2C(=O)O[C@H](c3ccccc3)[C@H](c3ccccc3)N2[C@H](c2ccc(OCCOC(=O)[C@H]3C[C@H]4C(=O)NCC(=O)N4[C@H]3c3cccc(OCCO)c3)cc2)[C@@]12C(=O)Nc1ccc(I)cc12 | 1.53 | 0.512 | 0.494 | 0.789 (inactive) | 0.742 | 1.36 | 0.725 | 1.23 | 1.11 | 0.118 |
| COC(=O)[C@@]1(Cc2ccc(F)cc2)[C@H]2c3cc(C(=O)N(C)C)n(C)c3C[C@H]2CN1C(=O)c1ccccc1 | 0.0911 | 0.903 | 0.885 | -0.84 (inactive) | 0.414 | -0.489 | -0.286 | -0.125 | -0.615 | 0.468 |
| COC(=O)[C@@]1(Cc2ccc(OC)cc2)[C@H]2c3cc(C(=O)N4CCCC4)n(CCn4cc([N+](=O)[O-])nc4C)c3C[C@H]2CN1C(=O)c1ccccc1 | 1.2 | 2.46 | 1.33 | 0.167 (inactive) | 0.981 | 0.456 | 0.661 | 0.354 | 0.559 | 1.13 |
